Source: PubChem BioAssay AID778 (Sanford-Burnham Center for Chemical Genomics, 2007)
Out of some 96,000 compounds screened, about 20,000 (21%) were called active. Only a sample is shown. Values without a mark were called inactive.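 The calls were made as follows: active = CYP2C19 inhibition above a set limit at 5 µM in the primary screen (cut at about 50% in these data); inactive = the rest.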

biological target: Cytochrome P450 2C19 (Homo sapiens) (UniProt P33261); assay: blockers of cytochrome P450 2C19 activity – biochemical, luminescence, ADME assay, primary screen (AID 778); conditions: CYP2C19 Supersomes, luciferin-H EGE luminescence, 30 min; at 5 µM; hits give high values;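 also: plate controls were negative control wells for no effect and 2.5 mM tranylcypromine positive control for full effect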
Sequence (P33261 whole entry, looked up): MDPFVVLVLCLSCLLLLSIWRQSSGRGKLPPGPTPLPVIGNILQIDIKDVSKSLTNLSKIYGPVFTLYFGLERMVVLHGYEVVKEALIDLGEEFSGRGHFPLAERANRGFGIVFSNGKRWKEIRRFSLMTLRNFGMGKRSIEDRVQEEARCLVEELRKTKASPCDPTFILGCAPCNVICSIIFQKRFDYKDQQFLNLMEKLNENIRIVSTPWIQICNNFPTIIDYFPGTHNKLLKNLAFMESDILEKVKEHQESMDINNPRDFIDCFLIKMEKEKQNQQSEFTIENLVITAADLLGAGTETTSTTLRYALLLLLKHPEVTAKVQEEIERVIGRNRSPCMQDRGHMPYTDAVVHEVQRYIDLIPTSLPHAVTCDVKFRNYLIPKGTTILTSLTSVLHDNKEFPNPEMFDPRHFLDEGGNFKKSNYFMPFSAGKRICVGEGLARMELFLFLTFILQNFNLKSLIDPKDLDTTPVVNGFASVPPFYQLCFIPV

| SMILES | inhibition |
| --- | --- |
| CCc1cccc(C)c1NC(=O)CSc1nnc(-c2ccco2)n1N | 76% (active) |
| CCCSC1=C(C#N)C(c2ccccc2C)C(C(=O)OC)C(=O)N1 (configuration not stated) | 41% |
| COC(=O)c1ccccc1NC(=O)CN(Cc1ccc(Cl)cc1)S(C)(=O)=O | 96.6% (active) |
| N#Cc1ccccc1-n1c(N)c(C(=O)N2CCCC2)sc1=S | 17.2% |
| O=C(NCc1cccnc1)c1cccnc1Sc1ccc(Cl)cc1 | 48.3% |
| Cn1c(C(=O)NCCCN2CCN(c3cccc(Cl)c3)CC2)cc2c(=O)n(C)c3ccccc3c21 | 18% |
| CC(C)C[C@H](NC(=O)NCCc1ccc(Cl)cc1)C(=O)O | 2.7% |
| O=C(Nc1ccc(Cl)c(Cl)c1)N1CC=C(c2ccccc2)CC1 | 28.4% |
| CCN(CC)Cc1c(C(=O)OC)nnn1-c1nonc1N | 4.8% |
| Cc1ccc(-n2ncc3c2ncn2nc(-c4ccco4)nc32)c(C)c1 | 4.8% |
| Cc1ccc(C)c(NC(=O)CSc2nnc(Cc3cccn3C)n2-c2ccc(F)cc2)c1 | 15.6% |
| Cc1ccc(C(c2sc3nc(C)nn3c2O)N2CCN(c3ccccc3)CC2)cc1 (configuration not stated) | 33.7% |
| N#Cc1c(N)sc2c1CCN(C(=O)OCc1ccccc1)C2 | 92.8% (active) |
| O=S(=O)(NCc1cccnc1)c1ccc(Cl)nc1 | 13.3% |
| CCC(=O)Nc1cccc(NC(=O)CSc2nnnn2C2CCCC2)c1 | 36.1% |
| COC(=O)c1ccc(OCC(=O)NC(C)(C)C)cc1 | 67.1% (active) |
| CCc1ccc(CNC(=O)CCc2nc(-c3cccs3)no2)cc1 | 37.6% |
| Cc1ccc(S(=O)(=O)NCC(=O)N(CC(=O)NC(C)(C)C)Cc2cccs2)cc1 | -10.5% |
| Cc1ccc(C)c(NS(=O)(=O)c2cc(Br)cnc2N)c1 | 61.5% (active) |
| c1ccc(CCC2=NCCn3cccc32)cc1 | 10.1% |
| COCCNC(=O)c1onc(CSc2cccc(C)c2)c1C(=O)O | 39.1% |
| O=P(c1cccs1)(c1cccs1)c1cccs1 | 7.9% |
| Cc1nnc(SCC(=O)Nn2cnnc2)s1 | 4% |
| O=C(c1ccco1)N1CCN(C(=O)C2CC(c3ccc(Cl)c(Cl)c3)=NO2)CC1 (configuration not stated) | 53.8% (active) |
| O=c1c(F)cn(C2CCCO2)c(=O)n1Cc1ccccc1Cl (configuration not stated) | 36.8% |
| Cc1ccc(-n2c(C)cc(/C=N/Nc3ccc([N+](=O)[O-])cn3)c2C)c(C)c1 | -0.3% |

| SMILES | inhibition |
| --- | --- |
| O=C(C1CCCO1)N1CCC(c2nc3ccccc3[nH]2)CC1 (configuration not stated) | 20.9% |
| CCOC(=O)C(C)Sc1nc2ccccc2c(=O)n1CC1CCCCC1 (configuration not stated) | 71.3% (active) |
| CC(=O)Nc1ccc(S(=O)(=O)Nc2cccc(NC(=O)C(C)(C)C)c2)cc1 | 32.2% |
| Fc1ccccc1COc1ccccc1CNCc1ccncc1 | 96.3% (active) |
| CCCCNc1nc2c(c(=O)[nH]c(=O)n2C)n1CCOc1ccccc1 | 28.9% |
| CCCCOc1ccc(CSC(=N)N)cc1[N+](=O)[O-] | 16.6% |
| CC1(C)C(=O)C2(CCCCC2)C(=O)OC1c1cccs1 (configuration not stated) | 15.1% |
| CCOC(=O)c1c(NC(=O)CCl)sc(C(=O)N(CC)CC)c1C | 56.1% (active) |
| COc1ccc2[nH]c(=O)c(-c3noc(-c4ccc(F)cc4)n3)cc2c1 | -20.6% |
| S=C(NCc1ccc(Cl)cc1)NC12CC3CC(CC(C3)C1)C2 | 47.3% |
| CSCc1cc(N(C)C)nc(SCc2ccc(Cl)cc2Cl)n1 | 40.2% |
| COc1ccccc1-c1n[nH]c2c1[C@H](C)CC[C@H]2C(C)C | 21% |
| COc1ccc(O)c(C(=O)c2cnc3onc(C(C)C)c3c2)c1 | 100% (active) |
| Cc1cnc(NC(=O)C2CCCC2)s1 | 17.5% |
| CC(=O)c1cc(-c2ccccc2)[nH]c1N1CCCC1 | 10.4% |
| NC(=O)CSC1=Nc2ccccc2C2=NC(CCC(=O)NCc3ccc(F)cc3)C(=O)N12 (configuration not stated) | 47.9% |
| COc1nc(NCc2ccc(Cl)cc2)nc(OC)n1 | 58.5% (active) |
| CCOc1ccccc1Nc1nnc(SCC(=O)Nc2cc(C)on2)s1 | 9.6% |
| COc1ccccc1OCCOc1ccc(/C=N/n2cnnc2)cc1 | 38.5% |
| COc1ccc(C2OC(=O)CC2C(=O)NC(C)C)cc1 (configuration not stated) | 19.5% |
| CC(=O)Nc1ccc(S(=O)(=O)N2CCN(C3CCCCCCC3)CC2)cc1 | 25.7% |
| O=C(O)COc1ccc(-c2nccc(-c3cccs3)n2)cc1 | -9.2% |
| Cc1ccc2[nH]c3c(c2c1)CN(C(=O)CN1CCN(c2ccccc2)CC1)CC3 | 29.5% |
| CCOC(=O)C1Cn2c(nc3c(c2=O)C(C)(CC)Cc2ccccc2-3)S1 (configuration not stated) | 97.8% (active) |
| CCOC(=O)C1C(=O)OC2(CCCC2)C1C(=O)OCC (configuration not stated) | 23.9% |
| CC1CCc2c(sc(NC(=O)c3ccc(Cn4cc(Br)cn4)o3)c2C(N)=O)C1 (configuration not stated) | 28.9% |

| SMILES | inhibition |
| --- | --- |
| COCC(C)n1c(SCc2ccc(C(=O)OC)o2)nc2ccccc2c1=O (configuration not stated) | 96.7% (active) |
| Cc1cc(Cl)c(S(=O)(=O)Nc2ccc3c(c2)OCCO3)cc1OCC(N)=O | 15.3% |
| c1ccc(-c2[nH]ncc2-c2nc3ccccc3[nH]2)cc1 | 31.2% |
| COc1cc(-c2nnc(Cn3cc(C(F)(F)F)ccc3=O)o2)cc(OC)c1OC | 8.6% |
| CC1CN(Cc2nc3c(c(=O)n(C)c(=O)n3C)n2Cc2cccc(Cl)c2)CC(C)O1 (configuration not stated) | 35.9% |
| CCn1c(SCC(=O)Nc2ccc(S(=O)(=O)Nc3onc(C)c3C)cc2)nnc1-c1ccccc1 | 16.5% |
| O=C(O)Cc1ccc(NC(=O)C2CCCCC2C(=O)O)cc1 (configuration not stated) | 2.3% |
| Cc1[nH]n(-c2cccc(Cl)c2)c(=O)c1-c1ccc(Cl)cc1 | -13.5% |
| CCOC(=O)c1c(C(C#N)C#N)cc(C)nc1C | -4.1% |
| COc1ccc(OC)c(NC(=O)Cn2c(=O)oc3ccccc32)c1 | 42.2% |
| CC1=Nn2c(nnc2-c2ccccc2)SC1 | -2% |
| Fc1ccc(N2CCN(Cc3cnc(Oc4ccc(Br)cc4)s3)CC2)cc1 | 2.8% |
| N#Cc1ccc(-c2ccc(Cl)cc2)nc1Oc1ccc(F)cc1 | 41.8% |
| CCOC(=O)c1nc(N)sc1C(=O)OCC | -0.6% |
| CC(C)(C)n1c(=O)[nH]c2c(c1=O)CCC2 | -16.7% |
| Cc1noc(C)c1S(=O)(=O)NCCc1ccc(S(N)(=O)=O)cc1 | -13.5% |
| COc1ccc(S(=O)(=O)Nc2ccc(S(=O)(=O)N3CCCCC3)cc2)cc1OC | 52.3% (active) |
| O=S(=O)(NCc1cccnc1)c1ccc(Br)s1 | 60.4% (active) |
| Cc1cccc(NC(=O)c2cc(N3C(=O)CCC3=O)ccc2Cl)n1 | 14.7% |
| Cc1cc(NC(=O)COc2ccc(Cl)cc2Cl)n(CCC#N)n1 | 99.1% (active) |
| Cc1nc2c(-c3ccc(F)cc3)c(C)nn2c(C)c1CCC(=O)NCc1ccco1 | 41.7% |
| CCOC(=O)N1CCN(CC(=O)c2ccc3c(c2)CCN3)CC1 | 34.1% |
| Cc1ccc(S(=O)(=O)N2CCC(C(=O)OCC(=O)N3CC(=O)Nc4ccccc43)CC2)cc1 | 62.2% (active) |
| Cc1cc2cc3c(cc2nc1SCC(=O)Nc1c(C)cccc1C)CCC3 | 15.7% |
| COc1cc(C2C(C#N)=C(C)NC3=C2C(=O)CC(C)(C)C3)ccc1O (configuration not stated) | 20.5% |
| COc1ccc(CN2C(=O)CN=C2Nc2ccc(C)cc2C)cc1 | 82.7% (active) |

| SMILES | inhibition |
| --- | --- |
| CCCCNC(=O)CSc1nnc(-c2ccco2)n1C | 20% |
| Cc1nc2ccc(NC(=O)C(F)(F)F)cc2o1 | 19.3% |
| O=C1Cc2ccccc2Sc2ccc(Cl)cc21 | 58.3% (active) |
| O=C(NCc1ccco1)C1CCCN(S(=O)(=O)c2ccccc2)C1 (configuration not stated) | 40.8% |
| Cc1ccc(C(=O)NNC(=O)c2cc3cc4ccccc4nc3s2)cc1 | -3.1% |
| O=S(=O)(c1ccccc1)N(CC(O)CN1CCCCC1)c1ccccc1 (configuration not stated) | 17.7% |
| CCOc1cccc(C(=O)Nc2cccnc2)c1 | -3.6% |
| COc1ccc(C(=O)CSc2nnc(COc3ccccc3)n2Cc2ccco2)cc1 | 35% |
| CC(C)(C)NC(=O)NC(=O)COC(=O)Cn1c(C(F)(F)F)nc2ccccc21 | 54.6% (active) |
| FC(F)(F)c1nc2ccccc2nc1N/N=C/c1ccc(Cl)cc1 | 16.6% |
| Cc1ccc(CCN2CC(C(=O)O)CC2=O)cc1 (configuration not stated) | -0.5% |
| O=C(CCCN1C(=O)c2cccc3cccc(c23)C1=O)N1CCN(Cc2ccc3c(c2)OCO3)CC1 | 78.8% (active) |
| CCOc1ccccc1NC(=O)CCc1ccc(C)o1 | 90.7% (active) |
| Cn1c(C(=O)NCCN2CCc3ccccc3C2)cc2c(=O)[nH]c3ccccc3c21 | 14.8% |
| COc1cccc(Nc2nnc(SCC(=O)N3CC(C)OC(C)C3)s2)c1 (configuration not stated) | 36% |
| CC(NCCO)C(=O)C12CC3CC(CC(C3)C1)C2 (configuration not stated) | -5.4% |
| Cc1ccc(OCC(O)CN2CCN(CC(O)COc3ccc(C)cc3Cl)CC2)c(Cl)c1 (configuration not stated) | -5.7% |
| O=C(CSc1ncn[nH]1)Nc1ccnc2ccccc12 | 27.1% |
| COc1cccc(OC)c1OCCN1CCN(C(=O)c2ccco2)CC1 | 21% |
| O=C(OCC#CCSc1nnc(-c2ccncc2)o1)c1sc2ccccc2c1Cl | -11.8% |
| CCOc1ccc(OCC)c(NC(=O)C2CCN(S(=O)(=O)c3c(C)noc3C)CC2)c1 | 54.5% (active) |
| CCC(CC)C(=O)N1CC(=O)Nc2ccc(Br)cc2C1c1ccccc1 (configuration not stated) | 47.6% |
| Cn1c(-c2ccco2)nc2cc3ccccc3cc21 | 53.3% (active) |
| Cc1ccc(CNC(=O)C2CCCN(S(C)(=O)=O)C2)cc1 (configuration not stated) | 26.6% |
